{"source": "the supplement of paper PMC10849652", "note": "About 7,900 targets were measured; listed, in parts, are those with a hit and a random draw of the rest. About 0.6% of all pairs of compound and target were hits. A number with no mark means an inactive call."}
{"compound": "FC(F)(F)c1ccc(/C=C/c2nc(COc3ccc(CCCCn4ccnn4)cc3)co2)cc1 [mubritinib]", "assay": "log2 fold change, soluble protein after heating vs DMSO (PISA); higher = thermal stabilisation; K562 cells, 10 uM, 30 min; active = over 0.2 and 3.5 SD of the protein, either way, in both replicates (recomputed)", "summary_of_the_method": "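Aliquots of K562 cells (2×10^6 cells/mL) treated with 10 μM compound for 30 min were heated for 3 min over 48°C-58°C. After pooling and extraction in PBS with 0.5% NP-40 at 4°C, soluble protein from a 21,000xg, 90 min spin was quantified by TMTpro 16plex LC-MS/MS with channel sums equalised. Thermal stability is expressed against control samples, from duplicates, as a log2 fold change.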"}
{"target": "TMEM8A (UniProt Q9HCN3)", "sequence (Q9HCN3 whole entry, looked up)": "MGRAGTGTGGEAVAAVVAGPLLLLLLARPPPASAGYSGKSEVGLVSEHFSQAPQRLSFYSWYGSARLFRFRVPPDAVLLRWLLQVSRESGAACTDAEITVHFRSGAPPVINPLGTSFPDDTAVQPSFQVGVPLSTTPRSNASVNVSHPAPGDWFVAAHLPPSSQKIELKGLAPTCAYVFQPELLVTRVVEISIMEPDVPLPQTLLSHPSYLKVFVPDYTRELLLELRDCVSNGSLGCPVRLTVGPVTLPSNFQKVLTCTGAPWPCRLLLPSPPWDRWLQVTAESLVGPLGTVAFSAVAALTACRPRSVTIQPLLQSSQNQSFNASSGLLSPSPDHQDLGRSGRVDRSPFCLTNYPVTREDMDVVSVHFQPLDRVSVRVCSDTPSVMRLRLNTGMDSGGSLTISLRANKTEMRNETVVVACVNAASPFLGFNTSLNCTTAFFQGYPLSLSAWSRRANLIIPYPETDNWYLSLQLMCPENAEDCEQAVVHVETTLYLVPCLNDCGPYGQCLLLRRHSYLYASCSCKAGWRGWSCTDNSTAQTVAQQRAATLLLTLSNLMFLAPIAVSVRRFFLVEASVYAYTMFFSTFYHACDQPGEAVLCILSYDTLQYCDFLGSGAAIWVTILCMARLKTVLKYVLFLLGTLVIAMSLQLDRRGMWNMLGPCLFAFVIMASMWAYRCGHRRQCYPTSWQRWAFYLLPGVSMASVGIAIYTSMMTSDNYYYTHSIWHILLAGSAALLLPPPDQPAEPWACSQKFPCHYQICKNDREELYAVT", "log2 fold change": -0.001}
{"target": "UBAP2L isoform 1 (UniProt Q14157)", "log2 fold change": 0.07}
{"target": "UBE4A isoform 2 (UniProt Q14139)", "sequence (Q14139 whole entry, looked up)": "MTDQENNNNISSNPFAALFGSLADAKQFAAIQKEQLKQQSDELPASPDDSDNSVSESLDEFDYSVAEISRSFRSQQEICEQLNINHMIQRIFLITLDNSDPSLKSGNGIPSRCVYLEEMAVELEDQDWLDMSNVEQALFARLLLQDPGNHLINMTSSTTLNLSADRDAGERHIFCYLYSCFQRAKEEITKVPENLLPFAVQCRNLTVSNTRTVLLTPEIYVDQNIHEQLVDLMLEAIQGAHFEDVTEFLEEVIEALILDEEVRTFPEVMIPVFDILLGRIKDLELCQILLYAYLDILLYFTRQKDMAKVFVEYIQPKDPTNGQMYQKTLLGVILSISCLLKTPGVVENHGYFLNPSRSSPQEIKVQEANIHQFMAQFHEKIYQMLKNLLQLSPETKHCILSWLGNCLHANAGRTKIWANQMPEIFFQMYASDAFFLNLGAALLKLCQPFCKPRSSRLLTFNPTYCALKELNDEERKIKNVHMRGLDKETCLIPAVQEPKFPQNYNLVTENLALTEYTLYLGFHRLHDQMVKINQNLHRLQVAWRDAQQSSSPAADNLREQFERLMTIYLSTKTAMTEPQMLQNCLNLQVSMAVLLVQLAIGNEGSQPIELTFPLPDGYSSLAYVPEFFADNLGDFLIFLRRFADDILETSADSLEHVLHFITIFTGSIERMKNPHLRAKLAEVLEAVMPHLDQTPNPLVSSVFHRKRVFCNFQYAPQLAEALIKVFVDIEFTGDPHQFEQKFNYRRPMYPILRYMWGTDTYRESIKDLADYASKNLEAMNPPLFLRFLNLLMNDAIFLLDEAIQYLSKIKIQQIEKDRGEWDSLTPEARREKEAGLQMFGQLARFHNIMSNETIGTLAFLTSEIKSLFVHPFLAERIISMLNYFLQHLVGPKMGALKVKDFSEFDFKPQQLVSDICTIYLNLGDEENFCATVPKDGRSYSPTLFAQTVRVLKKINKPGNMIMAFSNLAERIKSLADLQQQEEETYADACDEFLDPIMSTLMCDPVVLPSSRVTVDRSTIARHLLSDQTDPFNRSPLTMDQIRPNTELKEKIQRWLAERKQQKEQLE", "log2 fold change": 0.021}
{"target": "XPNPEP1 isoform 3 (UniProt Q9NQW7)", "log2 fold change": 0.042}
{"target": "UTP14A (UniProt Q9BVJ6)", "log2 fold change": -0.086}
{"target": "VAMP7 (UniProt P51809)", "sequence (P51809 whole entry, looked up)": "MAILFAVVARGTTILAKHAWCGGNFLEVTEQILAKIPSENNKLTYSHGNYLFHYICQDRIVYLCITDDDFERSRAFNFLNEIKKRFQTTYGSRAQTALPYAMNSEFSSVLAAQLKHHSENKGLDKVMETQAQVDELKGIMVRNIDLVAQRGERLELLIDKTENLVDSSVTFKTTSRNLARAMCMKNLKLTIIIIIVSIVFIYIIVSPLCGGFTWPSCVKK", "log2 fold change": 0.003}
{"target": "WDR4 (UniProt P57081)", "log2 fold change": 0.031}
{"target": "TOP2A isoform 4 (UniProt P11388)", "log2 fold change": -0.292}
{"target": "UBA1 (UniProt P22314)", "log2 fold change": "0.395 (active)"}
{"target": "WDHD1 (UniProt O75717)", "log2 fold change": 0.067}
{"target": "WDR61 (UniProt Q9GZS3)", "log2 fold change": 0.075}
{"target": "VTI1A (UniProt Q96AJ9)", "sequence (Q96AJ9 whole entry, looked up)": "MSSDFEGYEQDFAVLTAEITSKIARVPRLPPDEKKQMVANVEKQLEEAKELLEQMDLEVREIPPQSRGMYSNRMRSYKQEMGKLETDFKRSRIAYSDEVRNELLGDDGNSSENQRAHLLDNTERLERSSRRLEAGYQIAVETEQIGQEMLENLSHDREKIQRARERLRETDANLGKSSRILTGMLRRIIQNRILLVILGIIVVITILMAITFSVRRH", "log2 fold change": -0.007}
{"target": "VPS8 (UniProt Q8N3P4)", "log2 fold change": 0.043}
{"target": "USO1 isoform 2 (UniProt O60763)", "sequence (O60763 whole entry, looked up)": "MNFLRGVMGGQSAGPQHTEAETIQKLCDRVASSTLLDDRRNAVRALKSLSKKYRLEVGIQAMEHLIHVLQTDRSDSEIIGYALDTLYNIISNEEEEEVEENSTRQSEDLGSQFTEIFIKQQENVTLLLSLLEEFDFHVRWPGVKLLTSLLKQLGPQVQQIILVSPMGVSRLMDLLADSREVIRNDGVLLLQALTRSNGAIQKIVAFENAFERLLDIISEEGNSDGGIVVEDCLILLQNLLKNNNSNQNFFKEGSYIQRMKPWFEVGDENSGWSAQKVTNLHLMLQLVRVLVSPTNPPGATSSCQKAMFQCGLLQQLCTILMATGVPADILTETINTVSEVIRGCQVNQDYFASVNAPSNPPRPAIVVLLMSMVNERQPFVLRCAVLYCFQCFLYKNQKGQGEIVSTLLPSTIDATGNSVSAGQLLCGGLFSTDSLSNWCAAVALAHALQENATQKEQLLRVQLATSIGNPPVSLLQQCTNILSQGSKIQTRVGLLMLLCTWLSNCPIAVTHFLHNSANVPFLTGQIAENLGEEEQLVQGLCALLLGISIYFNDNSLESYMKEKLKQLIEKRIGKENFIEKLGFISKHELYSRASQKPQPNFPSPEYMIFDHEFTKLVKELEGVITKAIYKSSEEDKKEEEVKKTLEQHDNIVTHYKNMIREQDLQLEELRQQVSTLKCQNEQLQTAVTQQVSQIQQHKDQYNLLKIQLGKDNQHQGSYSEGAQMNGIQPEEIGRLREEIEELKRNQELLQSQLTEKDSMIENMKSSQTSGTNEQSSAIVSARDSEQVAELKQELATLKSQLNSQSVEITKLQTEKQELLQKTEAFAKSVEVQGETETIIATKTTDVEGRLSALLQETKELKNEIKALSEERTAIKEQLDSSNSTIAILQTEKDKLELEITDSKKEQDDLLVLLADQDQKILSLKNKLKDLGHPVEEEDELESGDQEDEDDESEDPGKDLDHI", "log2 fold change": 0.032}
{"target": "TSFM (UniProt P43897)", "log2 fold change": "-0.36 (active)"}
{"target": "TMEM9 (UniProt Q9P0T7)", "log2 fold change": 0.025}
{"target": "UBAP1 isoform 4 (UniProt Q9NZ09)", "log2 fold change": 0.084}
{"target": "VPS50 (UniProt Q96JG6)", "sequence (Q96JG6 whole entry, looked up)": "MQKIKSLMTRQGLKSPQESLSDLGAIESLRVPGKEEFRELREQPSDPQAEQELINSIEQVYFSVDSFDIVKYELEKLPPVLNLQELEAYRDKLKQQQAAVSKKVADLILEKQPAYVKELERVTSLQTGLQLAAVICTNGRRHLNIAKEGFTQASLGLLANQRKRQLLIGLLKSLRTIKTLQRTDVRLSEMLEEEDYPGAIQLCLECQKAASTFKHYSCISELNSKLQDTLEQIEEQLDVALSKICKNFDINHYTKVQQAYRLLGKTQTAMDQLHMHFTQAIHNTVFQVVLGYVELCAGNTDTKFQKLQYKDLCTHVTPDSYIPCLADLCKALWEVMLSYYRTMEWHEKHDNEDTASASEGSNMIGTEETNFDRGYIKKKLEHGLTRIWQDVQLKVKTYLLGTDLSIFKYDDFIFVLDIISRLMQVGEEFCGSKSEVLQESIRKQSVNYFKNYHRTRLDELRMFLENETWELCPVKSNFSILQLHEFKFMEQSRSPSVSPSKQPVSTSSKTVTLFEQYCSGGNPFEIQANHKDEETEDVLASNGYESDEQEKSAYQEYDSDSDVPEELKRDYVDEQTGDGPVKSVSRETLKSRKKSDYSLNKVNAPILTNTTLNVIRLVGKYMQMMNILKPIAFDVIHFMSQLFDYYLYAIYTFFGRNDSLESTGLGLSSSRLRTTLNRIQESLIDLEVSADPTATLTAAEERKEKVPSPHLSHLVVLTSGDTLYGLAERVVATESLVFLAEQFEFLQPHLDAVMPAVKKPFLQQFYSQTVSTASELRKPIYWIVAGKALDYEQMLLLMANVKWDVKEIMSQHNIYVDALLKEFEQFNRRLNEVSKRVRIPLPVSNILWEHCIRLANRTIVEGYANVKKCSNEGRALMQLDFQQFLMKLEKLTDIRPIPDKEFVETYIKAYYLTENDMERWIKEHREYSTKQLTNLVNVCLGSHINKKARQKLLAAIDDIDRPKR", "log2 fold change": 0.045}
{"target": "UNC119B (UniProt A6NIH7)", "sequence (A6NIH7 whole entry, looked up)": "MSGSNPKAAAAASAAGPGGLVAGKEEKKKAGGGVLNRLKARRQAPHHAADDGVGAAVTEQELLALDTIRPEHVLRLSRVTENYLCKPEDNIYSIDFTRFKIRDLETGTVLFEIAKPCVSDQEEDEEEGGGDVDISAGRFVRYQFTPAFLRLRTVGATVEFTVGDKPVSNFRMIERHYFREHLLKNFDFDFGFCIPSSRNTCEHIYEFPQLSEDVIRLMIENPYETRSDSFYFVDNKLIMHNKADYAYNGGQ", "log2 fold change": 0.14}
{"target": "XPO6 (UniProt Q96QU8)", "log2 fold change": 0.092}
{"target": "TUBA4A (UniProt P68366)", "log2 fold change": 0.073}
{"target": "TRMT10C (UniProt Q7L0Y3)", "sequence (Q7L0Y3 whole entry, looked up)": "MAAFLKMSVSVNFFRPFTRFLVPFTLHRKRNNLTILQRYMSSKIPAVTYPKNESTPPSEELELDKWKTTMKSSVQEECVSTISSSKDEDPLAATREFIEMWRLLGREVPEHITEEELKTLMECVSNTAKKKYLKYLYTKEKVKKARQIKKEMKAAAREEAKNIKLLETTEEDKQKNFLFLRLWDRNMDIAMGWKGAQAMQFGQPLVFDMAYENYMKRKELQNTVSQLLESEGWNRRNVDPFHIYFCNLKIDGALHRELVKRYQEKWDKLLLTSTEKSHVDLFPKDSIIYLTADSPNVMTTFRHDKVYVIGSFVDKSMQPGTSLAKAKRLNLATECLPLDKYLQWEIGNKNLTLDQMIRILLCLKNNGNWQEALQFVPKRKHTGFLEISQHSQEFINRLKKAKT", "log2 fold change": 0.153}
{"target": "TMEM120A (UniProt Q9BXJ8)", "log2 fold change": 0.048}
